Results filed as inconclusive are left out. Calls of active or inactive are those of the source. How the source made its calls, unless noted: active means hit-call score of the fitted dose curve at least 0.9, where 1 is the maximum; inconclusive means response in the unintended direction; inactive means score below 0.9.
Key:
[1] = target: rat Monoamine Oxidase, MAO-B, Peripheral (MAOBP), Maob (gene 25750) (UniProt P19643); assay: NVS_ENZ_rMAOBP: NovaScreen (NVS) Enzymatic Assay for rat Monoamine Oxidase, MAO-B, Peripheral (MAOBP) (AID 2283242)
[2] = target: rat Acetylcholinesterase (AChE), Ache (gene 83817) (UniProt P37136); assay: NVS_ENZ_rAChE: NovaScreen (NVS) Enzymatic Assay for rat Acetylcholinesterase (AChE) (AID 2283233)
Summary of the method: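 Rat brain membrane acetylcholinesterase activity measured colorimetrically 0.33 h after compound addition, loss of signal relative to DMSO. Primary screen in duplicate at 25 uM; actives re-run as concentration-response with 50 uM top concentration.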

[3] = test system: guinea pig Atrionatriuretic Peptide Receptor A (ANPA), gene 100135578; assay: NVS_GPCR_gANPA: NovaScreen (NVS) G Protein-Coupled Receptor Assay for guinea pig Atrionatriuretic Peptide Receptor A (ANPA) (AID 2283291)
Summary of the method: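 Radioligand binding to guinea pig cerebellar membranes was measured after 1 h by filter-based scintillation counting. Chemicals were tested in duplicate at 25 uM, with hits run in concentration-response to a maximum of 50 uM. Binding loss was fitted against DMSO.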

[4] = target: Voltage-dependent N-type calcium channel subunit alpha-1B (Rattus norvegicus) (UniProt Q02294); assay: NVS_IC_rCaChN: NovaScreen (NVS) Ion Channel Assay for rat Calcium Channel, Type N (CaChN) (AID 2283317)
[5] = target: rat Neurotensin Receptor (NTS), Ntsr1 (gene 366274) (UniProt P20789); assay: NVS_GPCR_rNTS: NovaScreen (NVS) G Protein-Coupled Receptor Assay for rat Neurotensin Receptor (NTS) (AID 2283308)
Summary of the method: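 Rat forebrain membranes; radioligand binding with competitive displacement, read by filter-based scintillation counting 1 h after dosing. Primary screen in duplicate at 25 uM; actives (e.g., 30% inhibition) rerun in concentration-response up to 50 uM, loss-of-signal versus DMSO.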

[6] = target: human Neonicotinoid receptor (NNR), CHRNA2 (gene 1135) (UniProt Q15822); assay: NVS_LGIC_hNNR_NBungSens: NovaScreen (NVS) Ligand-Gated Ion Channel Assay for human Neonicotinoid receptor (NNR) (AID 2283313)
Summary of the method: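 Radioligand displacement on human neuroblastoma membranes, 2 h, filter-based scintillation counting. Primary screen in duplicate at 25 uM; chemicals passing threshold (e.g. 30% inhibition) run singleton concentration-response to 50 uM; loss of binding fitted versus DMSO.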

[7] = read-out: xenobiotic metabolism (CYP2C9), CYP2C9 (gene 1559); assay: CLD_CYP2C9_6hr: CellzDirect (CLD) Gene Expression Assay for xenobiotic metabolism (CYP2C9) at 6 hours (AID 2283664)
Summary of the method: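 Primary human hepatocytes dosed daily with test chemicals at multiple concentrations; harvested at 6 h. CYP2C9 mRNA induction measured by qNPA chemiluminescence. Gain of signal fitted against 0.2% DMSO vehicle; cytotoxicity annotated from phase-contrast morphology.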

[8] = target: rat Gamma-Aminobutyric Acid Type A Receptor BDZ, alpha 6 site (GABARa6), Gabra6 (gene 29708) (UniProt P30191); assay: NVS_LGIC_rGABARa6: NovaScreen (NVS) Ligand-Gated Ion Channel Assay for rat Gamma-Aminobutyric Acid Type A Receptor BDZ, alpha 6 site (GABARa6) (AID 2283339)
Summary of the method: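 Rat cerebellar membranes; radioligand binding, filtration and scintillation counting, read 1 h after dosing. Single-concentration duplicate screen at 25 uM, then concentration-response up to 50 uM for actives; loss of signal fitted versus DMSO baseline.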

[9] = target: Norway rat Vesicular Monoamine Transporter (VMAT2), neurotransmitter transporter, Slc18a2 (gene 25549) (UniProt Q01827); assay: NVS_TR_rVMAT2: NovaScreen (NVS) Transporter Assay for Norway rat Vesicular Monoamine Transporter (VMAT2), neurotransmitter transporter (AID 2283376);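 further: actives lower the bound radioligand signal below the DMSO level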
Summary of the method: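 Rat forebrain tissue preparation used in a cell-free radioligand binding format; displacement read by filter-based scintillation counting 1 hour after dosing. Primary screen in duplicate at 25 uM, actives then run in concentration series; loss of signal versus DMSO baseline.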

[10] = target: bovine Estrogen Receptor (ER), ESR1 (gene 407238) (UniProt P49884); assay: NVS_NR_bER: NovaScreen (NVS) Nuclear Receptor Binding Assay for bovine Estrogen Receptor (ER) (AID 2283345);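 further: actives lower the bound radioligand count which means they displace the ER ligand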
Summary of the method: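 Bovine uterine membranes; tritiated or iodinated radioligand; competitive displacement; 18 h; scintillation read; DMSO negative control; 25 uM duplicates, then concentration series for actives.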

[11] = target: Estrogen receptor (Homo sapiens) (UniProt P03372); assay: NVS_NR_hER: NovaScreen (NVS) Nuclear Receptor Binding Assay for human Estrogen Receptor (ER) (AID 2283348)
Summary of the method: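 Cell-free radioligand binding with protein extracted from MCF7 cells; scintillation counting 18 hours after dosing. Loss of signal versus DMSO baseline read as displacement; primary single-concentration screen at 25 uM in duplicate, actives retested in concentration series.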

[12] = TOX21_p53_BLA_p2_viability: Viability Assessment in the Tox21 HCT-116 p53 Agonism Beta-lactamase Assay, Phase 2 (AID 2283591);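 further: compound exposure lasted 16 h at 37 °C; actives lower the ATP signal meaning cytotoxicity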
Summary of the method: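 HCT-116 p53-bla cells (4000/well) rested 5 h at 37C, then received compounds in DMSO (217-fold dilution) for 16 h at 37C, 5% CO2. After the CCF4 read, CellTiter-Glo was added; ATP luminescence was read after 30 min at room temperature.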

[13] = target: Cellular tumor antigen p53 (Homo sapiens) (UniProt P04637); assay: TOX21_p53_BLA_p2_ratio: Tox21 HCT-116 p53 Agonism Beta-lactamase Assay, Ratio, Phase 2 (AID 2283592)
Summary of the method: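 In this cell-based reporter format, HCT116 cells were dosed with chemicals delivered from DMSO by 217-fold dilution and incubated 16 h at 37C. Emission at 460 and 530 nm after 2 h CCF4-AM loading provided the ratio, fitted upward versus DMSO.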

[14] = TOX21_p53_BLA_p3_viability: Viability Assessment in the Tox21 HCT-116 p53 Agonism Beta-lactamase Assay, Phase 3 (AID 2283593);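 further: cells exposed to compound for 16 h before reading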
Summary of the method: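 HCT-116 cells (4000/well) rested 5 h at 37C, then got DMSO compounds by pin tool (217-fold dilution) for 16 h at 37C, 5% CO2. After the bla read, CellTiter-Glo was added and luminescence read at 30 min, room temperature.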

[15] = target: Cellular tumor antigen p53 (Homo sapiens) (UniProt P04637); assay: TOX21_p53_BLA_p3_ratio: Tox21 HCT-116 p53 Agonism Beta-lactamase Assay, Ratio, Phase 3 (AID 2283596)
Summary of the method: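 HCT116 p53-bla cells (4000/well) given compound in DMSO (217-fold dilution) after 5 h, incubated 16 h at 37C. CCF4-AM substrate 2 h at room temperature; 460/530 nm emission ratio, gain fitted against DMSO.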

[16] = TOX21_p53_BLA_p4_viability: Viability Assessment in the Tox21 HCT-116 p53 Agonism Beta-lactamase Assay, Phase 4 (AID 2283597);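 further: hits lower the luminescence signal meaning cytotoxicity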
Summary of the method: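 We seeded HCT116 p53 reporter cells at 4000/well and waited 5 h. We then added compounds in DMSO at a 217-fold dilution and incubated for 16 h. Viability was read as CellTiter-Glo luminescence after 30 min at RT.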

[17] = target: Cellular tumor antigen p53 (Homo sapiens) (UniProt P04637); assay: TOX21_p53_BLA_p5_ratio: Tox21 HCT-116 p53 Agonism Beta-lactamase Assay, Ratio, Phase 5 (AID 2283599)
Summary of the method: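 HCT-116 cells carrying a p53-inducible beta-lactamase reporter were seeded at 4000 cells/well and dosed after 5 h with compound in DMSO (217-fold dilution). After 16 h at 37C, CCF4-AM substrate was added for 2 h, and the 460/530 nm emission ratio was scored as gain-of-signal versus DMSO.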

[18] = TOX21_p53_BLA_p5_viability: Viability Assessment in the Tox21 HCT-116 p53 Agonism Beta-lactamase Assay, Phase 5 (AID 2283600)
Summary of the method: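 Compounds, pinned from DMSO at 217-fold dilution, were left on the cells for 16 h. The viability endpoint was ATP content measured by CellTiter-Glo luminescence, where falling signal reflects cytotoxicity.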

[19] = target: Cellular tumor antigen p53 (Homo sapiens) (UniProt P04637); assay: TOX21_p53_BLA_p4_ratio: Tox21 HCT-116 p53 Agonism Beta-lactamase Assay, Ratio, Phase 4 (AID 2283601)
Summary of the method: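 HCT116 cells carrying an inducible beta-lactamase reporter were plated at 4000 cells/well, rested 5 h, then exposed to compounds in DMSO (217-fold dilution) for 16 h at 37C. CCF4-AM substrate was loaded 2 h at room temperature; 460/530 nm emission ratio scored gain-of-signal versus DMSO.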

[20] = target: mouse Estrogen Receptor alpha (Era), Esr1 (gene 13982) (UniProt P19785); assay: NVS_NR_mERa: NovaScreen (NVS) Nuclear Receptor Binding Assay for mouse Estrogen Receptor alpha (Era) (AID 2283378);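 further: hit means loss of bound radioligand signal relative to DMSO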
Summary of the method: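 Filter scintillation counts of bound radioligand, measured 18 h post-dose, gave the readout; decreased signal relative to DMSO controls indicated displacement from mouse Era. Primary screen ran in duplicate at 25 uM; active chemicals were retested across concentrations.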

[21] = ACEA_ER_AUC_viability: ACEA Biosciences xCELLigence Real-Time Cell Analysis on Estrogen Receptor Agonism for Viability (AID 2283782);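 further: continuous compound exposure with impedance area under curve over 80 h; hit means loss of impedance signal meaning reduced cell growth or viability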
Summary of the method: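 T-47D human breast cells in phenol red-free RPMI1640 with 10% charcoal-stripped FBS were dosed with an 8-point 1:4 dilution series from 100 uM top final concentration, in duplicate. Impedance-based growth was followed for 80 h; AUC analysed versus DMSO.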

[22] = CCTE_Harrill_HTTr_Apoptosis_MCF7: CCTE's 6-hour Apoptosis Assessment for the High-Throughput Transcriptomics (HTTr) Platform, in MCF-7 cells cultured in DMEM + 10% fetal bovine serum, Harrill Lab (AID 2284011; active means hit-call score of the fitted dose curve at least 0.9, where 1 is the maximum; inactive means score below 0.9)
Summary of the method: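 Read-out: CellEvent Caspase 3/7 Green signal by high content imaging, gain-of-signal indicating apoptosis. MCF-7 cells, DMEM + 10% FBS, eight-point dilution series, 6 h exposure. Curves fitted bidirectionally relative to DMSO negative control.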

[23] = CCTE_Harrill_HTTr_CellCount_MCF7: CCTE's Cell Proliferation Assessment for the High-Throughput Transcriptomics (HTTr) Platform, Harrill Lab (AID 2284012);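 further: cells exposed to compound for six hours; intended direction is loss of nuclei count meaning fewer cells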
Summary of the method: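 MCF7 cells exposed 6 hours to an eight-point dilution series; Hoechst-stained nuclei counted by high-content imaging. Bidirectional curve fitting against DMSO baseline.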

Estrogen receptor (Homo sapiens), sequence (P03372 whole entry, looked up): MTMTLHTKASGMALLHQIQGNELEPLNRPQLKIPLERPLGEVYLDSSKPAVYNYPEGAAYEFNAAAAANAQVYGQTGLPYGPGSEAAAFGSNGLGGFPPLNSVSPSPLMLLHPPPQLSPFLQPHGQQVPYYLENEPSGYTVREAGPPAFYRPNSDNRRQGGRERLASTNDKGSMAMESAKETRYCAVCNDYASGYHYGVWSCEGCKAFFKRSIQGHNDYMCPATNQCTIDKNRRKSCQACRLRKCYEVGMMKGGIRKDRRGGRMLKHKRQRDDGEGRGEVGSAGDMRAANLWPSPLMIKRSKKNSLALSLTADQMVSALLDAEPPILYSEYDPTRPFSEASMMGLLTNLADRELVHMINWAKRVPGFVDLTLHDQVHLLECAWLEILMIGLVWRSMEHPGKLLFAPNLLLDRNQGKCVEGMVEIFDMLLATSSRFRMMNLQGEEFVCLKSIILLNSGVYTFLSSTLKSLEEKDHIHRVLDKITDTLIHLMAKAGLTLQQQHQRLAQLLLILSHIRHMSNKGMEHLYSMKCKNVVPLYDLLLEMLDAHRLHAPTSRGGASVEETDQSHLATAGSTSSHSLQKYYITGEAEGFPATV
Cellular tumor antigen p53 (Homo sapiens), sequence (P04637 whole entry, looked up): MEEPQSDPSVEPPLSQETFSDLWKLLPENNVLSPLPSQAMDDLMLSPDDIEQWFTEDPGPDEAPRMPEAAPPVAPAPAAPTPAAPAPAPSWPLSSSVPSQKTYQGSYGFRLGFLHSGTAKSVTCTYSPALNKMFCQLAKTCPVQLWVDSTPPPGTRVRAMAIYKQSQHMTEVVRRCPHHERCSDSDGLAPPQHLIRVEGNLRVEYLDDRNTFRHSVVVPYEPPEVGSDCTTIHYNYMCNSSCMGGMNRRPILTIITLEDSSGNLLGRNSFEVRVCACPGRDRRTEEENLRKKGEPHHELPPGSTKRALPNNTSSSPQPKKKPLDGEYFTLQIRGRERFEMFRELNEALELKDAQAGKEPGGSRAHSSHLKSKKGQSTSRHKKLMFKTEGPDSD
rat Gamma-Aminobutyric Acid Type A Receptor BDZ, alpha 6 site (GABARa6), Gabra6 (gene 29708), sequence (P30191 whole entry, looked up): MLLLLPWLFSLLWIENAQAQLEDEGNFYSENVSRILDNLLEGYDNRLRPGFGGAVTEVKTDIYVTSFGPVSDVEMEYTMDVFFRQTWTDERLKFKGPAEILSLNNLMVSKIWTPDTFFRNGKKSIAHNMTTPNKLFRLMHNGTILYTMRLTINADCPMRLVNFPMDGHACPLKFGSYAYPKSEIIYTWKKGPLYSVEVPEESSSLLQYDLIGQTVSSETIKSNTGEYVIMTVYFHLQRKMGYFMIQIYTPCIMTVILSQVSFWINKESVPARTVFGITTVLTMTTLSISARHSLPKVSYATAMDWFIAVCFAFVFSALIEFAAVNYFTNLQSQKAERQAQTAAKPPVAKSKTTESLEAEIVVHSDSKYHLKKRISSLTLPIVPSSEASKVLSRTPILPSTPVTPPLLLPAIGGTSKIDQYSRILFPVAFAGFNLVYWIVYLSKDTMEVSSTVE
rat Monoamine Oxidase, MAO-B, Peripheral (MAOBP), Maob (gene 25750), sequence (P19643 whole entry, looked up): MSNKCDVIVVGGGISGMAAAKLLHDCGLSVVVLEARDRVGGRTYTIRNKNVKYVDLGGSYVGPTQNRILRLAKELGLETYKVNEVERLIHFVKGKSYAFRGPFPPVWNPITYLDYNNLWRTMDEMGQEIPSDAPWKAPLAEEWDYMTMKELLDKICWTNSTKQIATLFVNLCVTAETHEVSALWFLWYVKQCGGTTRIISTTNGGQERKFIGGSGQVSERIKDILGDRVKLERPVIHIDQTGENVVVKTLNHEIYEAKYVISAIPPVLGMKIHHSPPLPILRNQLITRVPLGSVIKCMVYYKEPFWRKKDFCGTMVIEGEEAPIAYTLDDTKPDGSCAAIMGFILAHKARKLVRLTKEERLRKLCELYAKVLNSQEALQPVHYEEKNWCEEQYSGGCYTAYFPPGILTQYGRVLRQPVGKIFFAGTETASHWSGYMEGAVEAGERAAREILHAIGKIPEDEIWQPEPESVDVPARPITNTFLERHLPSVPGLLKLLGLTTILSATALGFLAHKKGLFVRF
Norway rat Vesicular Monoamine Transporter (VMAT2), neurotransmitter transporter, Slc18a2 (gene 25549), sequence (Q01827 whole entry, looked up): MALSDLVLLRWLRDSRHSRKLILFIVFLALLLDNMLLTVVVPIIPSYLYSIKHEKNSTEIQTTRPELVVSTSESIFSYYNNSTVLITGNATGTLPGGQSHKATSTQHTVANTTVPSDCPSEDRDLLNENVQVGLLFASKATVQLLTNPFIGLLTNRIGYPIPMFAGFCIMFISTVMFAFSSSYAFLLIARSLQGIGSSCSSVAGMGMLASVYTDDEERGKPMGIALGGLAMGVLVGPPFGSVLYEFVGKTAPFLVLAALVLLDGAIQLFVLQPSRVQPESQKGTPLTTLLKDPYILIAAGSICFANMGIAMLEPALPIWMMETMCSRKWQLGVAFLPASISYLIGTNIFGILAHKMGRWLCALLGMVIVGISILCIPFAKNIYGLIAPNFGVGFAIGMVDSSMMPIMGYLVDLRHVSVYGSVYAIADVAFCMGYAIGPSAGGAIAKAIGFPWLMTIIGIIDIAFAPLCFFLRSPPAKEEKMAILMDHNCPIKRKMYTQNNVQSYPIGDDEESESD
mouse Estrogen Receptor alpha (Era), Esr1 (gene 13982), sequence (P19785 whole entry, looked up): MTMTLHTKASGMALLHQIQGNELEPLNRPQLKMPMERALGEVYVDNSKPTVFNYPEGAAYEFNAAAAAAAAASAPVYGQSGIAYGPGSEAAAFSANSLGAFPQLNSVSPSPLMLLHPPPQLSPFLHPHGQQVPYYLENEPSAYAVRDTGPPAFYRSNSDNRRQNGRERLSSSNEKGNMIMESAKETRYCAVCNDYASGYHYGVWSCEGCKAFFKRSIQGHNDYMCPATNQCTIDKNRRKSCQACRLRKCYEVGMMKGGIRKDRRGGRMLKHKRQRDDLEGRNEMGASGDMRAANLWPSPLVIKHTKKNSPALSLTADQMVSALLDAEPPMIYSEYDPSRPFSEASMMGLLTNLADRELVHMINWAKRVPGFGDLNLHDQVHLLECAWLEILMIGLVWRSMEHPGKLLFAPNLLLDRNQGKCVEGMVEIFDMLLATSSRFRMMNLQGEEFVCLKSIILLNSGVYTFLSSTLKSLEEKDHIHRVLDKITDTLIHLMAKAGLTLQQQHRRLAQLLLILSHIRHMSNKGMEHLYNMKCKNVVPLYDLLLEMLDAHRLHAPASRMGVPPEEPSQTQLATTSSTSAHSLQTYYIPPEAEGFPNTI
rat Neurotensin Receptor (NTS), Ntsr1 (gene 366274), sequence (P20789 whole entry, looked up): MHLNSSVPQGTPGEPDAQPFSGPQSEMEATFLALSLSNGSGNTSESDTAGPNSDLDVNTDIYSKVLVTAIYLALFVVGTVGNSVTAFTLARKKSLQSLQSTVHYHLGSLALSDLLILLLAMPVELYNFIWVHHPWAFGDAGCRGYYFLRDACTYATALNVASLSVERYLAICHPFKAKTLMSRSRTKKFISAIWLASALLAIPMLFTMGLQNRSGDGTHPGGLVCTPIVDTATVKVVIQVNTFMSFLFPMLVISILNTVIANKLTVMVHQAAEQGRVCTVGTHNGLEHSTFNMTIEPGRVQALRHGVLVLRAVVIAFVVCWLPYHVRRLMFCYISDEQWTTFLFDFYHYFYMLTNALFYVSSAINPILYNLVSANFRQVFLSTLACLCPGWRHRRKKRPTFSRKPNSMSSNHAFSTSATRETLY
bovine Estrogen Receptor (ER), ESR1 (gene 407238), sequence (P49884 whole entry, looked up): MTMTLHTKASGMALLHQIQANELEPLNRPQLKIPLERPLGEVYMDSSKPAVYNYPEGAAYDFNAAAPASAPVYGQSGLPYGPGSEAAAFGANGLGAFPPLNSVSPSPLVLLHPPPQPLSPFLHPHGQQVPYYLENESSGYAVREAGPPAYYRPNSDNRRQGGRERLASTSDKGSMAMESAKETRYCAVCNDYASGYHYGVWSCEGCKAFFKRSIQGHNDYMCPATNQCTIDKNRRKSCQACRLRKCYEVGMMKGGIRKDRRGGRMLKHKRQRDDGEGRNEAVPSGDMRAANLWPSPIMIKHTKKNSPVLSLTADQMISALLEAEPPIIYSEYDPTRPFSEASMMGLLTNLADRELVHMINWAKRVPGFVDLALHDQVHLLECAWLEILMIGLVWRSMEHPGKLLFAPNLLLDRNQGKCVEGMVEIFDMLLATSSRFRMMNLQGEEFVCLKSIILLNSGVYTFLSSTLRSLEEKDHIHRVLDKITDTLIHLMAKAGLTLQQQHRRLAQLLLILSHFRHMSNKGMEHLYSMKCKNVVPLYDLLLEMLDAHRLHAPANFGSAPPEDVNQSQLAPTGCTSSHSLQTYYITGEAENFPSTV
human Neonicotinoid receptor (NNR), CHRNA2 (gene 1135), sequence (Q15822 whole entry, looked up): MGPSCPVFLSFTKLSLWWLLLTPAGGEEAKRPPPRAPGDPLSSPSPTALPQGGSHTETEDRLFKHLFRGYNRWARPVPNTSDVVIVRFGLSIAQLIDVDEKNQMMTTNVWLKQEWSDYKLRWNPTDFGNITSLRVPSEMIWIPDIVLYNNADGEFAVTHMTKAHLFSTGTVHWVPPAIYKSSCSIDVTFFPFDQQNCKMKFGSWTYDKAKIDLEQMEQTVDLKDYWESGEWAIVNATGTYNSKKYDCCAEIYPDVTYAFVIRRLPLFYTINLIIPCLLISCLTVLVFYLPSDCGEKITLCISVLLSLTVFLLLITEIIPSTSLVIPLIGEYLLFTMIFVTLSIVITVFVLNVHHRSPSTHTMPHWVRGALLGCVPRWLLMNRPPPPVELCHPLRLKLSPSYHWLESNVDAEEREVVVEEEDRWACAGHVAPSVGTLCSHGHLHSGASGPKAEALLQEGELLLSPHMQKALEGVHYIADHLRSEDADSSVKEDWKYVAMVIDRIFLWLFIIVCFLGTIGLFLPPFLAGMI

O=C1NS(=O)(=O)c2ccccc21
outcome [1]: inactive

Cc1nccn1-c1ccc(Sc2cccc(C3(C(N)=O)CCOCC3)c2)cc1
outcome [2]: inactive
outcome [1]: inactive
outcome [3]: inactive
outcome [4]: inactive

COC(=O)c1ccccc1C(=O)O
outcome [5]: inactive

COC(=O)c1ccc(I)cc1S(=O)(=O)NC(=O)Nc1nc(C)nc(OC)n1
outcome [5]: inactive

CCCOC(=O)NCCCN(C)C
AC50 [6]: 7.3 µM (active)
outcome [7]: inactive

Cc1cc(SC2=C(O)C[C@@](CCc3ccc(N)cc3)(C(C)C)OC2=O)c(C(C)(C)C)cc1CO
AC50 [6]: 13.1 µM (active)

CCOc1ccc2[nH]cc(C(=O)NCc3ccccc3)c(=O)c2n1
AC50 [8]: 215 nM (active)

NC(=O)N1c2ccccc2C=Cc2ccccc21
outcome [8]: inactive

CCCCCCCCCCCCCCCCCC(=O)OCC(CC)CCCC (configuration not stated)
outcome [9]: inactive

CC(=O)[O][Pb]([c]1ccccc1)([c]1ccccc1)[c]1ccccc1
outcome [10]: inactive
AC50 [11]: 8.22 µM (active)
AC50 [12]: 458 nM (active)
AC50 [13]: 23.3 µM (active)
AC50 [14]: 4.03 µM (active)
AC50 [15]: 38.7 µM (active)
AC50 [16]: 655 nM (active)
AC50 [17]: 32.7 µM (active)
AC50 [18]: 1.32 µM (active)
AC50 [19]: 32.5 µM (active)

CSc1ccc(C(=O)C(C)(C)N2CCOCC2)cc1
AC50 [11]: 25 µM (active)
outcome [20]: inactive
outcome [12]: inactive
outcome [13]: inactive
outcome [14]: inactive
outcome [16]: inactive
outcome [17]: inactive
outcome [18]: inactive

CCOP(=S)(OCC)Oc1cnc2ccccc2n1
outcome [10]: inactive
outcome [12]: inactive
outcome [14]: inactive
outcome [15]: inactive
outcome [17]: inactive
outcome [18]: inactive
outcome [19]: inactive
outcome [21]: inactive
outcome [22]: inactive
outcome [23]: inactive

CS(=O)(=O)c1ccc(C2=C(c3ccccc3)C(=O)OC2)cc1
outcome [8]: inactive
AC50 [9]: 12.5 µM (active)

COC(=O)C(C)N(C(=O)Cc1ccccc1)c1c(C)cccc1C (configuration not stated)
outcome [11]: inactive
outcome [20]: inactive
outcome [12]: inactive
outcome [15]: inactive

Reference: PubChem BioAssay (EPA / NIEHS)
